Experimental data taken from PubChem BioAssay (NCI).
About 83,000 compounds went through this panel and 20% of them were active in at least one assay; those are over-represented in the sample as a whole.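 Results are percent growth after 48 hours of single-concentration exposure. 100 means growth as in untreated cells, lower positive values show inhibition; negative values down to -100 show cell death.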 The source made the active and inactive calls. Rule for the calls: active = growth percent below 10; inactive = the rest.

The molecules below were run on SR leukemia (assay: NCI-60 one-dose screen, 48 h (100 = growth as untreated, 0 = no growth, -100 = all killed)). Settings: 10 µM unless noted.
`COc1cc(C2CC(c3ccccc3)=NN2C=O)ccc1Oc1nc2c(c(=O)n(C)c(=O)n2C)n1C` (stereo not drawn) was tested, and the growth was 67.4% (inactive). `COc1ccc2[nH]cc(C3(c4c[nH]c5ccc(OC)cc45)C(=O)Nc4ccc(F)cc43)c2c1` was tested, and the growth was 11.8% (inactive). `CC1=CC(=O)OC1C/C=C(\C)CCC1[C@@]2(C)CCC[C@@](C)(C(=O)O)C2CC[C@@]1(C)O` (stereo partly drawn) was tested, and the growth was 33.2% (inactive). In the case of `CC1=C(/C=C/C(C)=C/C=C(C(=O)O)\C(C)=C\C(=O)O)C(C)(C)CCC1`, the growth is reported as 95.7% (inactive). In the case of `CCN(CCC#N)c1ccccc1`, the growth is reported as 96.4% (inactive). `CCCCOC(=O)c1cc(O)c(O)c(O)c1` was tested, and the growth was 44.5% (inactive). `COc1cccc(-c2nc3sccn3c2-c2ccnc(NCCN3CCCNS3(=O)=O)n2)c1` was tested, and the growth was 59.5% (inactive). For `CC(=O)Oc1ccccc1C(=O)Nc1ncc([N+](=O)[O-])s1`, the growth was 13.1% (inactive). With `Cc1ccc([C@H]2c3[nH]c4ccccc4c3C[C@H]3C(=O)N(CCCCCCC(=O)NO)CC(=O)N23)cc1` the growth was 10.6% (inactive). For `COc1ccc(-c2cc(-c3cn(-c4cccc(Cl)c4)nc3-c3ccc(OC)cc3)[nH]c(=S)n2)cc1`, the growth was 75.3% (inactive). For `CCn1c(Cc2ccccc2Nc2c(Cl)cccc2Cl)nnc1SCC(=O)Nc1ccccc1C(F)(F)F`, the growth was 79.8% (inactive). For `COc1cc(/C=C/c2cc(/C=C/c3ccc(O)c(OC)c3)n(C(=O)c3ccccc3Br)n2)ccc1O`, the growth was -4.77% (active). With `CCOC(=O)C(Cc1ccccc1)n1c(O)c(/C=N/c2ncc(Cc3ccc(Cl)cc3Cl)s2)sc1=S` (stereo not drawn) the growth was 27.8% (inactive).
